The whole screen tested about 5,500 compounds, of which about 2,000 (36%) were called active. Roughly 18% stayed inconclusive and do not appear here. Some of the results follow. Values without a mark were called inactive. Cut-off read from the data, not from the text of the source: active = normalized growth mostly below about 0.91 (no sharp cut-off); inconclusive = no clear call, values can overlap the other calls; inactive = mostly above about 0.92.
Test: chemical genetic growth profiling, strain panel (AID 1159580);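 note: tested at 20 µM; growth read once vehicle control cultures reached saturation at 30 °C; 1 = growth at the plate median or of vehicle wells; lower values mean less growth of the strain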
Conditions: S. cerevisiae deletion strains, growth OD
[1] = locus YAR019C, strain CDC15, hits give low values
[2] = locus YBL105C, strain PKC1, hits give low values
[3] = locus YBR135W, strain CKS1, hits give low values
[4] = locus YBR136W, strain MEC1, hits give low values
[5] = locus YBR160W, strain CDC28, hits give low values
[6] = locus YDL017W, strain CDC7, hits give low values
[7] = locus YDL028C, strain MPS1, hits give low values
[8] = locus YDL101C, strain DUN1, hits give low values
[9] = locus YDL108W, strain KIN28, hits give low values
[10] = locus YDL214C, strain PRR2, hits give low values
[11] = locus YDR052C, strain DBF4, hits give low values
[12] = locus YDR054C, strain cdc34, hits give low values
[13] = locus YDR226W, strain ADK1, hits give low values
[14] = locus YDR477W, strain SNF1, hits give low values
[15] = locus YER123W, strain YCK3, hits give low values
[16] = locus YER133W, strain GLC7, hits give low values
[17] = locus YFL009W, strain cdc4, hits give low values
[18] = locus YFL029C, strain CAK1, hits give low values
[19] = locus YFR003C, strain YPI1, hits give low values
[20] = locus YFR019W, strain FAB1, hits give low values
[21] = locus YFR028C, strain CDC14, hits give low values
[22] = locus YGR040W, strain KSS1, hits give low values
[23] = locus YGR052W, strain FMP48, hits give low values
[24] = locus YGR092W, strain DBF2, hits give low values
[25] = locus YHR079C, strain IRE1, hits give low values
[26] = locus YHR082C, strain KSP1, hits give low values
[27] = locus YHR205W, strain SCH9, hits give low values
[28] = locus YIL147C, strain SLN1, hits give low values
[29] = locus YJL095W, strain BCK1, hits give low values
[30] = locus YJL157C, strain FAR1, hits give low values
[31] = locus YJR016C, strain ILV3, hits give low values
[32] = locus YJR066W, strain TOR1 (second series), hits give low values
[33] = locus YJR066W, strain TOR1, hits give low values
[34] = locus YKL048C, strain ELM1, hits give low values
[35] = locus YKL067W, strain YNK1, hits give low values
[36] = locus YKL101W, strain HSL1, hits give low values
[37] = locus YKL193C, strain SDS22, hits give low values
[38] = locus YKL203C, strain TOR2, hits give low values
[39] = locus YLR113W, strain HOG1, hits give low values
[40] = locus YLR133W, strain CKI1, hits give low values
[41] = locus YLR403W, strain SFP1, hits give low values
[42] = locus YML070W, strain DAK1, hits give low values
[43] = locus YMR001C, strain CDC5, hits give low values
[44] = locus YMR205C, strain PFK2 (second series), hits give low values
[45] = locus YMR277W, strain FCP1, hits give low values
[46] = locus YNL006W, strain LST8, hits give low values
[47] = locus YNL020C, strain ARK1, hits give low values
[48] = locus YNL161W, strain CBK1, hits give low values
[49] = locus YNL183C, strain NPR1, hits give low values
[50] = locus YNL207W, strain RIO2, hits give low values
[51] = locus YNL222W, strain SSU72, hits give low values
[52] = locus YNL307C, strain MCK1 (second series), hits give low values
[53] = locus YOL078W, strain AVO1, hits give low values
[54] = locus YOL136C, strain PFK27, hits give low values
[55] = locus YOR061W, strain CKA2, hits give low values
[56] = locus YOR119C, strain RIO1, hits give low values
[57] = locus YOR231W, strain MKK1, hits give low values
[58] = locus YOR329C, strain SCD5, hits give low values
[59] = locus YPL031C, strain PHO85, hits give low values
[60] = locus YPL153C, strain RAD53, hits give low values
[61] = locus YPL204W, strain HRR25, hits give low values
[62] = locus YPL209C, strain IPL1, hits give low values
[63] = locus YPL256C, strain CLN2, hits give low values
[64] = locus YPR025C, strain CCL1, hits give low values
[65] = locus YPR111W, strain DBF20, hits give low values
[66] = strain NNK1, hits give low values
[67] = strain TSCII, hits give low values

SMILES: C#CCSC1=NNC(c2ccccn2)S1 (stereo not drawn)
- normalized growth [1]: 0.583 (active)
- normalized growth [2]: 0.945
- normalized growth [3]: 0.928
- normalized growth [4]: 0.924
- normalized growth [5]: 0.932
- normalized growth [6]: 0.947
- normalized growth [7]: 0.917
- normalized growth [8]: 0.45 (active)
- normalized growth [9]: 0.932
- normalized growth [10]: 0.163 (active)
- normalized growth [11]: 0.94
- normalized growth [12]: 0.531 (active)
- normalized growth [13]: 0.975
- normalized growth [14]: 0.136 (active)
- normalized growth [15]: 0.125 (active)
- normalized growth [16]: 0.162 (active)
- normalized growth [17]: 0.573 (active)
- normalized growth [18]: 0.517 (active)
- normalized growth [19]: 0.957
- normalized growth [20]: 0.111 (active)
- normalized growth [21]: 0.763 (active)
- normalized growth [22]: 0.176 (active)
- normalized growth [23]: 0.175 (active)
- normalized growth [24]: 0.119 (active)
- normalized growth (locus YHR030C, strain SLT2, hits give low values): 0.135 (active)
- normalized growth [25]: 0.122 (active)
- normalized growth [26]: 0.21 (active)
- normalized growth [27]: 0.123 (active)
- normalized growth [28]: 0.932
- normalized growth [29]: 0.129 (active)
- normalized growth [30]: 0.119 (active)
- normalized growth [31]: 0.596 (active)
- normalized growth [32]: 0.124 (active)
- normalized growth [33]: 0.172 (active)
- normalized growth [34]: 0.262 (active)
- normalized growth [35]: 0.137 (active)
- normalized growth [36]: 0.173 (active)
- normalized growth [37]: 0.618 (active)
- normalized growth [38]: 0.153 (active)
- normalized growth [39]: 0.225 (active)
- normalized growth [40]: 0.152 (active)
- normalized growth [41]: 0.045 (active)
- normalized growth [42]: 0.12 (active)
- normalized growth [43]: 0.821 (active)
- normalized growth [44]: 0.167 (active)
- normalized growth [45]: 0.481 (active)
- normalized growth [46]: 0.892 (active)
- normalized growth [47]: 0.137 (active)
- normalized growth [48]: 0.738 (active)
- normalized growth [49]: 0.171 (active)
- normalized growth [50]: 0.811 (active)
- normalized growth [51]: 0.635 (active)
- normalized growth [52]: 0.151 (active)
- normalized growth [53]: 0.527 (active)
- normalized growth [54]: 0.13 (active)
- normalized growth [55]: 0.183 (active)
- normalized growth [56]: 0.139 (active)
- normalized growth [57]: 0.149 (active)
- normalized growth [58]: 0.855 (active)
- normalized growth [59]: 0.162 (active)
- normalized growth [60]: 0.126 (active)
- normalized growth [61]: 0.141 (active)
- normalized growth [62]: 0.951
- normalized growth [63]: 0.149 (active)
- normalized growth [64]: 0.931
- normalized growth [65]: 0.928
- normalized growth [66]: 0.408 (active)
- normalized growth [67]: 0.541 (active)

SMILES: O=C(CSC1=NNC(c2ccccn2)S1)Nc1ccccc1 (stereo not drawn)
- normalized growth [1]: 1
- normalized growth [2]: 0.998
- normalized growth [3]: 0.994
- normalized growth [4]: 1
- normalized growth [5]: 1
- normalized growth [6]: 1.01
- normalized growth [7]: 0.998
- normalized growth [8]: 0.997
- normalized growth [9]: 1
- normalized growth (locus YDL132W, strain cdc53, hits give low values): 0.995
- normalized growth [10]: 0.984
- normalized growth [11]: 0.994
- normalized growth [12]: 1
- normalized growth [13]: 1
- normalized growth [14]: 0.971
- normalized growth [15]: 0.951
- normalized growth [16]: 0.962
- normalized growth [17]: 1
- normalized growth [18]: 0.998
- normalized growth [19]: 1.01
- normalized growth [20]: 0.966
- normalized growth [21]: 1
- normalized growth [22]: 0.976
- normalized growth [23]: 1.08
- normalized growth [24]: 0.929
- normalized growth [25]: 1.08
- normalized growth [26]: 1.27
- normalized growth [27]: 0.97
- normalized growth [28]: 1
- normalized growth [29]: 1.08
- normalized growth (locus YJL128C, strain PBS2, hits give low values): 0.976
- normalized growth [30]: 0.934
- normalized growth [31]: 1
- normalized growth [32]: 0.942
- normalized growth [33]: 1.27
- normalized growth [34]: 0.949
- normalized growth [35]: 0.987
- normalized growth [36]: 0.981
- normalized growth [37]: 0.997
- normalized growth [38]: 1.03
- normalized growth [39]: 1.06
- normalized growth [40]: 0.933
- normalized growth [41]: 0.92
- normalized growth [42]: 0.966
- normalized growth [43]: 1
- normalized growth [44]: 0.955
- normalized growth [45]: 1
- normalized growth [46]: 1.02
- normalized growth [47]: 0.936
- normalized growth [48]: 0.999
- normalized growth [49]: 1.01
- normalized growth [50]: 0.995
- normalized growth [51]: 1
- normalized growth [52]: 0.949
- normalized growth [53]: 0.995
- normalized growth [54]: 0.967
- normalized growth [55]: 0.96
- normalized growth [56]: 0.973
- normalized growth [57]: 1.11
- normalized growth [58]: 1
- normalized growth [59]: 0.973
- normalized growth [60]: 0.955
- normalized growth [61]: 0.923
- normalized growth [62]: 1
- normalized growth [63]: 1.03
- normalized growth [64]: 0.999
- normalized growth (locus YPR106W, strain ISR1, hits give low values): 1.01
- normalized growth [65]: 1.01
- normalized growth [66]: 0.995
- normalized growth [67]: 0.996

Reference: PubChem BioAssay AID1159580 (chemical genetic matrix, 2015)
